# Source: PubChem BioAssay (National Center for Advancing Translational Sciences (NCATS))
# ALDH1A1 block = blocks purified human ALDH1A1 activity. AID 1030. Potency, µM (highest dose often 75.3 µM), most hits filed as inhibitors. P00352. Purified ALDH1A1, NADH fluorescence, propionaldehyde substrate. 7.3% of 220,000 active; active = well fitted inhibition curve with a large enough effect, not every such curve was filed as active; inconclusive = small, poorly fitted or top-dose-only effect, or another doubt; inactive = no such curve, though single readings can be large or run the other way
# HPGD inh = inhibitors of human 15-hydroxyprostaglandin dehydrogenase (HPGD); purified HPGD, NADH fluorescence kinetic, PGE2 substrate; Potency, µM, most hits filed as inhibitors; 4.3% of 150,000 active; active = well fitted inhibition curve with a large enough effect, not every such curve was filed as active; inconclusive = small, poorly fitted or top-dose-only effect, or another doubt; inactive = no such curve, though single readings can be large or run the other way
# Target sequence (P15428 whole entry, looked up): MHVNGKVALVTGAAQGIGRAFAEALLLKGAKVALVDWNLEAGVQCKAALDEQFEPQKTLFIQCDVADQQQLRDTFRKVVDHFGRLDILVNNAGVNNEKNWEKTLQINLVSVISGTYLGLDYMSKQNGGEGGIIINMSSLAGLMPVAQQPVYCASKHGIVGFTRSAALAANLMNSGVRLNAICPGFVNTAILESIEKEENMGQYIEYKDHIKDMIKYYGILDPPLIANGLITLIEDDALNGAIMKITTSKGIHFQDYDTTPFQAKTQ
#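 NADH formation kinetics: reaction with 30 uM PGE2 and 1 mM NAD+ (final), 20 nM enzyme, Tris-HCl pH 8 with Tween 20, after 15 min compound preincubation at room temperature. Fluorescence change, last versus first of five reads.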
# aGal spleen mod = inhibits or activates alpha-galactosidase in human spleen homogenate | P06280 | human spleen homogenate, 4MU-alpha-Gal fluorescence, 40 min | Potency, µM (doses to about 80 µM), actives largely listed as inhibitors | 0.008% of 240,000 active | AID 2107
# Target sequence (P06280 32-429 limits assumed): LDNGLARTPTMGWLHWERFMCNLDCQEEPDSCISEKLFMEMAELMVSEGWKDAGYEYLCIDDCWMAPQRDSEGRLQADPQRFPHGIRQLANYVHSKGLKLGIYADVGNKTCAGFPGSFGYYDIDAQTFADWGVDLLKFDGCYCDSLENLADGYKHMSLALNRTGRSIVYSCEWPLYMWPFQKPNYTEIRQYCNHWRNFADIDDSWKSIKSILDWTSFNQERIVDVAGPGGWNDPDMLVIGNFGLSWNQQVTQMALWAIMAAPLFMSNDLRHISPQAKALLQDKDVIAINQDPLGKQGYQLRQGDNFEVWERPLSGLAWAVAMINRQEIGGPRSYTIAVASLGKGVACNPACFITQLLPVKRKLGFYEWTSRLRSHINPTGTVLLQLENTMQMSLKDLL
#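 Fluorogenic readout (Ex 365/Em 440 nm) of 4-methylumbelliferone released from 1 mM 4-MU-alpha-galactoside by spleen homogenate, 40 min at 37C, pH 5.0. Data normalized to no-enzyme and enzyme controls; Hill-equation AC50 from compound titrations.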
# GLA inh pH 4.5 = alpha-galactosidase A (human) inhibition, pH 4.5. 230,000 tested, under 10 active. P06280. purified enzyme, 4-MU-alpha-Gal fluorescence, pH 4.5. activity change, negative = inhibition, % at 105 µM. AID 1467
# PNC inhibitor = blocks assembly of the perinucleolar compartment. activity change (PNC), negative = inhibition, % at 10 µM. PC3M PTB-GFP, PNC prevalence imaging, 16 h; hits give low values. 3.1% of 140,000 active;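 active = readout at or below -70, meaning at least 70% loss of cells showing the perinucleolar compartment, a nuclear body marking cancer cells; inconclusive = readout between -30 and a set limit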
#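 PC3M cells stably expressing PTB-GFP, 750–1000 cells/well, treated 16 h at 37 °C with compound (23 nl of library stock), in duplicate. After paraformaldehyde fixation and Hoechst stain, imaged at 20x; PNC prevalence scored by image analysis.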
# 12-hLO inh = 12-hLO (ALOX12) enzyme inhibition. P18054. purified 12-hLO, xylenol orange hydroperoxide absorbance. Potency, µM (doses to about 57.1 µM), most hits filed as inhibitors. 0.12% of 150,000 active; note: nearly all actives have a fitted effect of over 55% in size
#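 Purified human 12hLO (150 nM final) was preincubated with compounds for 15 min at room temperature in 25 mM Hepes pH 7.0, 0.01% Triton X-100, then reacted with 40 uM arachidonic acid for 30 min. Hydroperoxide was detected with ferrous iron/xylenol orange.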
# A number is an active result; – = inactive; ? = inconclusive; · = no result given; ! = a repeat was not active; [ ] = remark or other dose. Hits are enriched below; roughly 10% of the tested compounds scored in any of these assays. Unless noted, calls come from the whole dose curve; as a rule, active = well fitted curve in the direction sought with a large enough effect; inconclusive = small, poorly fitted or top-dose-only effect, or another doubt; inactive = no such curve, though single readings can be large; an effect the other way counts as inactive or inconclusive.
SMILES,ALDH1A1 block,HPGD inh,aGal spleen mod,GLA inh pH 4.5,PNC inhibitor,12-hLO inh
COc1cccc(CC(=O)N2CCc3nc(-c4ccccc4)c4c(c3C2)CO[C@@H](C)C4)c1,–[13.5 µM],–,–[17.5 µM],–,·,–[11.4 µM]
COc1ccc(-n2c(SCC(=O)NNC(=O)c3ccc(C)cc3)nnc2-c2ccncc2)cc1,–,–,–,–,–,–
COc1ccc(NCc2cc3ccccc3[nH]c2=O)cc1,7.9µM,·,–,–,?,–
CCN(CC)CCn1c(-c2ccccc2)nc2c(N3CCOCC3)nc(C)nc21,?,?,–,–,·,–
COc1ccc(C(=O)N/N=C(\C)CC(=O)Nc2cccc(C(F)(F)F)c2)cc1,·,·,–,–,·,·
COc1ccc(CN(C(=O)Cc2c[nH]c3ccccc23)C(C(=O)NC2CCCCC2)c2ccc(C)o2)cc1 (stereo not given),6.3µM,–,–,–,?,–
CCOc1ccc(-c2csc(N)c2C(=O)OC)cc1,22.4µM,14.1µM,–,–,–,–
CC1=NN(c2ccccc2)C(=O)C1c1ccccc1 (stereo not given),–,–,–,–,-91,–
CN(C)c1ncc2ncc(=O)n(Cc3cccs3)c2n1,?,?,–,·,·,–
Cc1cc2c(=O)n(CC(=O)N3CCN(c4ccccc4)CC3)cnc2s1,–,–,–,–,-122,–
CCN(CC)C(=O)C(=O)c1cn(CC(=O)N2CCc3ccccc3C2)c2ccccc12,0.71µM,·,–,–,·,·
CSC1=NSC2=NC(=O)/C(=C\c3coc4ccccc4c3=O)C(=N)N12,?,31.6µM,–,–,?,–
COc1cccc(CNC(=O)N[C@@H](C)C(=O)O)c1,·,·,–,–,·,·
c1ccc2oc(-c3ccn[nH]3)cc2c1,·,·,–,–,·,·
Cc1ccc(NC(=O)CCNS(=O)(=O)c2ccc3c(c2)oc(=O)n3C)c(C)c1,–,–,–,–,–,–
Cc1cc(C(=O)NCc2cccnc2)no1,–,–,–,–,–,–
C[C@@H](C(=O)NCc1ccc(S(C)(=O)=O)cc1)[C@H]1C[C@]1(C)[C@H](NC(=O)OCc1ccccc1)c1ccccc1,6.3µM,–,–,–,–,–
O=C(Oc1ccccc1)N1CCC2(CC1)CCN(c1ccncc1)CC2,?,–,–,·,·,–
CCOc1ccc(C(C)=O)cc1CN1C(=O)C(=O)N(CC)C1=O,–,·,–,–,·,·
O=C(O)c1ccccc1C(=O)Nc1cc2c(cc1Br)-c1ccccc1C2=O,–[13.5 µM],–,·,·,·,–[11.4 µM]
COc1ccc(C(=O)N2C(=S)NC(=O)/C2=C\c2ccc(C)cc2)cc1,?,28.2µM,–,–,?,–
CC(=O)N1CCc2cc(C(=O)CN3CCN(c4cccc(Cl)c4)CC3)ccc21,6.31µM,–,–,–,–,–
CCNC(=O)COC(=O)/C=C/c1cccc([N+](=O)[O-])c1,–,·,–,–,·,·
NC(=S)N/N=C/c1coc2ccc(Br)cc2c1=O,·,·,–,–,·,·
O=C1CC(c2ccccc2)c2ccccc21 (stereo not given),–,·,–,–,·,·
SMILES,ALDH1A1 block,HPGD inh,aGal spleen mod,GLA inh pH 4.5,PNC inhibitor,12-hLO inh
CN(C)S(=O)(=O)c1ccc(Cl)c(NC(=O)COc2ccccc2[N+](=O)[O-])c1,–,–,–,–,–,–
CC(C)(C)C1=C[C@@H](CO)C[C@@H](CO)C1,28.2µM,–,–,–,?,–
Cc1cc(C)nc(SCC(=O)Nc2ccc(S(=O)(=O)N3CCCCC3)cc2)n1,–,–,–,–,–,–
COc1cccc(-c2nc(N(C)Cc3ccco3)c3ccccc3n2)c1,–,·,–,·,·,·
COC(=O)c1nnc(C(=O)N(C)Cc2ccccc2)c2[nH]c3ccccc3c12,?,–,–,–,·,·
Cc1ccc(-c2ccc(/C=N/N3C(=O)C4C5C=CC(C6CC56)C4C3=O)o2)c([N+](=O)[O-])c1 (stereo not given),?,12.6µM,–,–,–,–
COCCNC(=O)C(C)Oc1ccc(Cl)cc1Cl (stereo not given),–,32µM,–,–,–,–
CN1CC(c2ccccn2)C2(SC(=S)N(Cc3ccccc3)C2=O)C12C(=O)Nc1ccccc12 (stereo not given),25µM,–,–,?,–,–
Cc1cc(C)c(C#N)c(SCCS(=O)(=O)Cc2ccccc2)n1,6.3µM,–,–,–,–,–
Cc1cc(C(=O)CSc2n[nH]c(N)n2)c(C)n1-c1ccc2c(c1)OCO2,–,–,–,–,–,–
C=CCn1c(CCC(O)CCCCC)n[nH]c1=S (stereo not given),?,–,–,–,–,–
C=CCN1C(c2cccc(C(F)(F)F)c2)=CS/C1=C(/C#N)c1nnc(N2CCOCC2)n1-c1ccccc1,14.1µM,–,–,–,–,–
O=C(c1ccc(Nc2nccc(-c3cc4ccccc4s3)n2)cc1)N1CCC(N2CCCC2)CC1,·,·,–,·,·,·
COC(=O)CNC(=O)COC(=O)Cc1ccc(Cl)cc1,–,·,–,–,·,·
N#CC1=C(N)NC(SCC(=O)Nc2ccc(Br)cc2)=C(C#N)C12CCCCC2,28µM,–,–,–,–,–
CCOC(=O)C1CCN(C(=O)Nc2cc(Cl)cc(Cl)c2)CC1,·,·,–,–,·,·
CCNc1c([N+](=O)[O-])ncn1C,–,–,–,–,?,–
CC(=O)Nc1ccc(S(=O)(=O)N(C)c2ccccc2)cc1,–,–,–,–,–,–
N#Cc1c2c(c(-n3cnc4ccccc43)n3c1nc1ccccc13)CCC2,–,–,–,–,–,–
COc1ccc2c(c1)C(c1ccc(C)cc1)CC(=O)O2 (stereo not given),–,–,–,–,·,–[0.00818 µM]
CC(=O)Nc1ccc(C(=O)NCC(=O)OCc2c(F)cccc2Cl)cc1,–,·,–,–,·,·
Cc1ccc(NC(=O)c2ccc(-c3nn(C)c(=O)c4ccccc34)cc2)cc1,–,17.8µM,–,–,–,–
CCOC(=O)CSc1c(-c2ccccc2)c2cc(Cl)ccc2[nH]c1=O,?,17.8µM,–,–,–,–
COc1cc(C(=O)N2CCN(c3cccc(C)c3C)CC2)cc(OC)c1OC,–,–,–,–,-122,–
COc1ccccc1N(O)C1CC(=O)N(c2ccc(F)cc2)C1=O (stereo not given),1.3µM,22µM,–,–,–,–
SMILES,ALDH1A1 block,HPGD inh,aGal spleen mod,GLA inh pH 4.5,PNC inhibitor,12-hLO inh
CCO[C@@H]1OC(C(=O)N2CCN(C)CC2)=C[C@H](C(C)(C)C)[C@H]1CCCO,–,·,–,–,·,·
O=C(O)Cn1c(O)c(C=Nc2ccccc2)sc1=S,28.2µM!,?,–,–,–,?
Cc1ccc(C(=O)CSc2nnc(-c3ccncc3)n2C)cc1,–,·,–,–,·,·
COc1ccc(NCc2nnc(SCC(=O)Nc3ccccc3OC)o2)cc1,?,–,–,–,-105,–
CC(C)C[C@@H](CC(=O)N[C@@H](CCCN)CC(=O)N[C@@H]1CCCC[C@H]1C(=O)N[C@H](CC(=O)N[C@@H](CCC(=O)O)CC(=O)O)CC(C)C)NC(=O)[C@@H]1CCCC[C@H]1N,–,–,–,–,·,–
Cn1c(=O)c2[nH]c(SCCN3CCOCC3)nc2n(C)c1=S,–[13.5 µM],5.6µM,·,·,·,–[11.4 µM]
O=C(C[n+]1cccc(NC(=O)c2ccccc2)c1)c1cccc([N+](=O)[O-])c1,9.46µM,·,–,–,·,·
CCOC(=O)/C(=N\Nc1ccccc1)P(=O)(c1ccccc1)c1ccccc1,·,·,–,–,·,·
COc1ccccc1NC1=C(N2CCCCC2)C(=O)c2ccccc2C1=O,10µM,–,–,–,-85,–
